# Assay results as given in the supplement of paper PMC12350171.
# Structures can show the parent of a compound that is named as a salt. A number with no mark means an inactive call.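 The calls were made as follows: active = normalised median growth AUC below 0.1 of DMSO control; inactive = AUC 0.1 or higher.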
# What was measured:
# Test in all cases: growth AUC normalised to DMSO control (median) (fraction of control); higher = less growth inhibition, active = hit call of the paper
# Settings in all cases: 20 µM
# P. vulgatus RND KO = system: P. vulgatus RND KO
# How it was run: (§1)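 Area under the growth curve, calculated by the trapezoidal rule up to entry into stationary phase, was normalised to vehicle wells on the same plate. Strains had been passaged twice overnight without oxygen and then grown in mGAM in 96-well plates from OD578 0.01, each with an approved-drug library compound at 20 μM in 1% DMSO. OD578 was read hourly over 24 h in an anaerobic incubator, and the median of three biological replicates is given.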
# P. vulgatus WT = system: P. vulgatus WT
# How it was run: as §1
# [1] = system: S. enterica typhimurium WT
# How it was run: as §1
# [2] = system: S. enterica typhimurium tolC KO
# How it was run: as §1
# 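Also: active when median AUC fell below 0.1.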
Compound,growth AUC normalised to DMSO control (P. vulgatus RND KO),growth AUC normalised to DMSO control (P. vulgatus WT),growth AUC normalised to DMSO control [1],growth AUC normalised to DMSO control [2]
CCN(CC)C(=O)c1cccnc1 [Nikethamide],0.992,1,1,1.01
Cc1ccc2c(Cl)cc(Cl)c(O)c2n1 [Chlorquinaldol],0.0174 (active),0.014 (active),0.982,0.371
Nc1nc(CC(=O)Nc2ccc(CCNC[C@H](O)c3ccccc3)cc2)cs1 [Mirabegron],1,0.989,0.991,1
CCCCOC(=O)c1ccccc1Nc1cccc(C(F)(F)F)c1 [Ufenamate],1.02,0.978,0.998,0.992
NC(=O)NS(=O)(=O)c1ccc(N)cc1 [Sulfacarbamide],0.997,1.01,0.995,1
Brc1c(NC2=NCCN2)ccc2nccnc12 [Brimonidine L-tartrate],0.994,1.02,0.999,1.01
O=C1[C@H]2CCCC[C@H]2C(=O)N1CCCCN1CCN(c2nsc3ccccc23)CC1 [Perospirone hydrochloride],0.997,0.986,0.998,0.98
CN1CC(=O)N2[C@H](c3ccc4c(c3)OCO4)c3[nH]c4ccccc4c3C[C@@H]2C1=O [Tadalafil],0.919,0.845,0.996,0.981
Cn1c(=O)cc(N2CCC[C@@H](N)C2)n(Cc2ccccc2C#N)c1=O [Alogliptin benzoate],0.981,0.971,0.991,0.992
O=C1c2cccc(O)c2C(=O)c2c(O)cccc21 [Danthron],0.689,0.525,0.991,0.369
O=C(O)C[C@H](O)C[C@H](O)/C=C/c1c(C2CC2)nc2ccccc2c1-c1ccc(F)cc1 [Pitavastatin calcium],0.983,1,1.01,0.999
C=C1CC[C@H](O)C/C1=C/C=C1\CCC[C@]2(C)[C@@H]([C@H](C)CCCC(C)C)CC[C@@H]12 [Cholecalciferol],1.05,1.07,0.999,0.982
CCN1CCN(c2cc3c(cc2F)c(=O)c(C(=O)O)cn3C2CC2)CC1 [Enrofloxacin],0.0121 (active),0.0049 (active),0.00541 (active),0.00221 (active)
COc1cc(Nc2c(C#N)cnc3cc(OCCCN4CCN(C)CC4)c(OC)cc23)c(Cl)cc1Cl [Bosutinib],1,0.947,1,0.98
C[C@@H]1C[C@H]2[C@@H]3C[C@H](F)C4=CC(=O)C=C[C@]4(C)[C@@]3(F)[C@@H](O)C[C@]2(C)[C@@]1(O)C(=O)COC(=O)C(C)(C)C [Flumethasone pivalate],0.995,1,0.999,1
CN(CCCN1c2ccccc2CCc2ccccc21)CC(=O)c1ccc(Cl)cc1 [Lofepramine],0.944,0.964,0.985,0.957
CC(C)Nc1ncccn1 [Isaxonine],0.976,0.953,0.999,1
COc1cc2c(cc1OC)C(=O)C(CC1CCN(Cc3ccccc3)CC1)C2 (configuration not stated) [Donepezil hydrochloride],0.997,1.01,0.997,0.981
O=C(O)CSCC(=O)NC1CCSC1=O (configuration not stated) [Erdosteine],1.02,1.04,1,0.999
NC(N)=Nc1nc(CSCCN/C=N/S(=O)(=O)c2ccc(Br)cc2)cs1 [Ebrotidine],0.995,1.01,0.998,0.987
CNC(=O)OCc1cccc(COC(=O)NC)n1 [Pyricarbate],1.03,1.08,1.01,0.999
NC(=O)OCC(COC(N)=O)c1ccccc1 [Felbamate],1,1.04,0.999,1

Compound,growth AUC normalised to DMSO control (P. vulgatus RND KO),growth AUC normalised to DMSO control (P. vulgatus WT),growth AUC normalised to DMSO control [1],growth AUC normalised to DMSO control [2]
OCC(CO)N[C@H]1C[C@](O)(CO)[C@@H](O)[C@H](O)[C@H]1O [Voglibose],1.04,1.02,0.977,1.02
O=C(NC1CCN(CCCCC2(C(=O)NCC(F)(F)F)c3ccccc3-c3ccccc32)CC1)c1ccccc1-c1ccc(C(F)(F)F)cc1 [Lomitapide],1.01,1.05,1.01,1
CC(C)=C/C(C)=N/Nc1nncc2ccccc12 [Budralazine],1.02,1.08,0.999,0.989
N#C/C(=C1/SCC(c2ccccc2Cl)S1)n1ccnc1 (configuration not stated) [Lanoconazole],1.04,1.08,1,0.834
COC(=O)C1=C(C)NC(C)=C(C(=O)OC2CCCN(Cc3ccccc3)C2)C1c1cccc([N+](=O)[O-])c1 (configuration not stated) [Benidipine hydrochloride],1.01,0.968,0.993,0.961
O=C(O)c1ccccc1Nc1cc(Cl)ccc1C(=O)O [Lobenzarit disodium],0.992,1.02,1.02,0.959
CCCCS(=O)(=O)N[C@@H](Cc1ccc(OCCCCC2CCNCC2)cc1)C(=O)O [Tirofiban hydrochloride],0.994,0.99,0.989,0.964
CCCCCCCCCCCCCCCCCCCCCC(=O)Nc1ccn([C@@H]2O[C@H](CO)[C@@H](O)[C@@H]2O)c(=O)n1 [Enocitabine],1.01,1.04,1.01,1
COc1ccnc(C[S+]([O-])c2nc3cc(OC(F)F)ccc3[nH]2)c1OC (configuration not stated) [Pantoprazole sodium],0.991,0.998,1.01,0.937
CN(C)CCc1c[nH]c2ccc(C[C@H]3COC(=O)N3)cc12 [Zolmitriptan],0.971,0.964,1,1
CC(NN)c1ccccc1 (configuration not stated) [Mebanazine],0.898,0.871,1,0.99
NS(=O)(=O)c1cc(C(=O)NN2C[C@@H]3[C@H]4CC[C@H](C4)[C@@H]3C2)ccc1Cl [Tripamide],1.02,1.07,0.999,0.975
Cc1cn(-c2cc(NC(=O)c3ccc(C)c(Nc4nccc(-c5cccnc5)n4)c3)cc(C(F)(F)F)c2)cn1 [Nilotinib],1.03,1.05,0.994,0.984
Cc1cc2nc3ccc(=[N+](C)C)cc-3sc2cc1N [Tolonium chloride],0.996,1,0.981,0.987
COc1cc(N)cn[n+]1-c1ccccc1 [Amezinium metilsulfate],1.01,1,1,1
CCc1ccc(C(=O)C(C)CN2CCCCC2)cc1 (configuration not stated) [Eperisone Hydrochloride],1.03,1.04,1,0.989
CCCCNC(=N)NC(=N)N [Buformin],1.04,1.06,1.02,0.991
CCCCc1ncc(/C=C(\Cc2cccs2)C(=O)O)n1Cc1ccc(C(=O)O)cc1 [Eprosartan mesylate],1.02,1.02,1.01,1
NC(=O)[C@@H]1CCCN1C(=O)[C@H](Cc1c[nH]cn1)NC(=O)[C@@H]1CCC(=O)N1 [Thyrotropin-Releasing Hormone],1.05,1.04,0.996,1.01
O=C(O)CNC(=O)c1ccccc1 [Hippuric acid],1.1,1.05,1.01,1.02
Cn1c(NCCN(CCO)CCCc2ccc([N+](=O)[O-])cc2)cc(=O)n(C)c1=O [Nifekalant],1.06,1.03,1.02,1
